Source: PubChem
Most compounds without a hit are left out; they make up all but 3.5% or so of the library.
MITF inh = MITF inhibitors, primary screen, biochemical, AlphaScreen, human; AlphaScreen MITF homodimerization, bead proximity signal; 650,000 tested, 0.91% active; inhibition, % at 2.6 µM; Microphthalmia-associated transcription factor (Homo sapiens), O75030; AID 1259374, 2018; in the data active means inhibition above about 50%
FBW7 activator = FBW7 E3 ligase activators, primary screen, biochemical, AlphaScreen, human. AlphaScreen FBW7–phospho-cyclin E peptide binding, activator screen. 650,000 tested, 0.13% active. normalized activity (activation), % at 26.1 µM. AID 1259310, 2017; in the data active means normalized activity above about 1.9%;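 further: purified mutant Fbw7 with reduced substrate affinity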
Target sequence (Q969H0 whole entry, looked up): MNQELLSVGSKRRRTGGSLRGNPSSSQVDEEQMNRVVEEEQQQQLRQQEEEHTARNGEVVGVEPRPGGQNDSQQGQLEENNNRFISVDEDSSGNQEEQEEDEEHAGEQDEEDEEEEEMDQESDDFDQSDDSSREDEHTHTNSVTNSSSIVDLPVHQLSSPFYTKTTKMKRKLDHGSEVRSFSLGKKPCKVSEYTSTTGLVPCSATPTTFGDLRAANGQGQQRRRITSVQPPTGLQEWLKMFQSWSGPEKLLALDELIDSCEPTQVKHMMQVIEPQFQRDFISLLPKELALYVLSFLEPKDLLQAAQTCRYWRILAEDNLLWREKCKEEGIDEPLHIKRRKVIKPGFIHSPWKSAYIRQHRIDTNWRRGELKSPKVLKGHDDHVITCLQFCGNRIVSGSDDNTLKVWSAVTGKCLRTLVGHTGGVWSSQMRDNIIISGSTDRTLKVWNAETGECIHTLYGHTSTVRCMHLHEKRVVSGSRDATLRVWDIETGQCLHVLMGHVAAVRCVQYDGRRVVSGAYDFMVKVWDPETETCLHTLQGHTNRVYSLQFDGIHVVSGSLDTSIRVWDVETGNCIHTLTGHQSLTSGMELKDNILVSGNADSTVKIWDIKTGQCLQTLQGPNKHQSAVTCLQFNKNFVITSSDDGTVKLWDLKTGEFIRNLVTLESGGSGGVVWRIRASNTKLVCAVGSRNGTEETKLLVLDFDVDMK
TEAD-YAP inh = TEAD-YAP interaction inhibition, primary screen, TEAD-YAP interaction inhibitor project, luminescence, HEK-TIYL cells. TEAD-Gal4/YAP UAS-luciferase luminescence. inhibition, % at 9.12 µM. 640,000 tested, 1.4% active; in the data active means inhibition above about 32%
GPR151 activ = activators of human GPR151, primary screen, cell-based, PathHunter beta-arrestin, luminescence. G-protein coupled receptor 151 (Homo sapiens), Q8TDV0. PathHunter beta-arrestin GPR151 cells. activation, % at 11.2 µM. 650,000 tested, 1% active; in the data active means activation above about 4.9%
GPR151 confirm = GPR151 activators, triplicate retest, confirmation, cell-based, PathHunter beta-arrestin, luminescence; shares compounds with GPR151 activ; GPR151 PathHunter beta-arrestin cells, 90 min; % of EA-reagent control over plate median; activation, % at 11.2 µM; 6,700 tested, under 10 active; AID 1508609, 2020;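 active means mean percent activation across replicates above the confirmation screen cutoff of 4.91%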
GPR119 ag = GPR119 activators in beta-arrestin cells, counter-screen for GPR151 activator project, cell-based, PathHunter beta-arrestin, luminescence, triplicate. shares compounds with GPR151 activ. 90 min; 0 = compound-well median, 100 = enzyme-acceptor control. activation, % at 11.2 µM. 6,700 tested, 0.3% active;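 active means mean percent activation in the counterscreen above 29.09%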;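 further: counterscreen on off-target GPR119 to flag nonselective hits from the GPR151 activator screen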
Large screens that a line does not name were inactive (follow-up assays come after a bar, where shown).

Cc1ccc(-c2c(N3CC(=O)N(CCc4ccccc4)C(=O)C3)c(=O)c2=O)cc1	GPR151 activ 6.5 | GPR151 confirm inactive | GPR119 ag inactive
O=C1CCCCN1c1cccc(NS(=O)(=O)c2cc(F)ccc2F)c1	GPR151 activ 7.1 | GPR151 confirm inactive | GPR119 ag inactive
COC(=O)C1=CN(C2CC2)C=C(C(=O)OC)C1c1cccc(OC)c1	GPR151 activ 5.5 | GPR151 confirm inactive | GPR119 ag inactive
CC1(C)CC(=O)N(CC(=O)N2CCCCCC2)c2ccccc2S1	none
Cc1cccc2nc(CSc3n[nH]c(N)n3)cc(=O)n12	none
O=C(CSc1nc2ccccc2c(=O)n1CCC1=CCCCC1)NCCc1ccccc1	GPR151 activ 6.4 | GPR151 confirm inactive | GPR119 ag inactive
CCC(=O)Nc1ccc(C2=NNC(=Nc3ccc(C)cc3)SC2)cc1	none
COc1cc(/C=N/O)cc(Cl)c1OS(=O)(=O)c1ccc(C)cc1	GPR151 activ 4.9 | GPR151 confirm inactive | GPR119 ag inactive
CC(C)CC(=O)NS(=O)(=O)c1ccc(NC(=O)c2ccccc2Cl)cc1	GPR151 activ 5.1 | GPR151 confirm inactive | GPR119 ag inactive
COc1cc(OC)cc(C(=O)Nc2ccc(-c3nc4ccccc4s3)c(O)c2)c1	none
CS(=O)(=O)N1CCN(C2CCCC2)CC1	none
COc1ccc(OC)c(C2NC(C(=O)O)C3C(=O)N(c4ccccc4)C(=O)C23)c1 (stereo not given)	GPR151 activ 5.2 | GPR151 confirm inactive | GPR119 ag inactive
O=c1c2ccccc2nc(-c2ccccc2F)n1NCc1ccc(Br)cc1	none
CCN1CCN(CCCOc2ccc(OCc3ccccc3)cc2)CC1	none
COc1ccc2nc(Cl)c(C3CC(c4ccccc4)=NN3C(=O)CCCC(=O)O)cc2c1 (stereo not given)	GPR151 activ 5.0 | GPR151 confirm inactive | GPR119 ag inactive
COc1ccccc1-c1nnc(SCc2nnc(-c3cccc([N+](=O)[O-])c3)o2)n1C	GPR151 activ 6.3 | GPR151 confirm inactive | GPR119 ag inactive
COc1ccc(N2C(=N)SCC2=O)cc1	none
Cc1ccc(NC(=O)CSc2ccccn2)cc1Cl	none
Cc1cc(NC(=O)CSc2nc3ccsc3c(=O)n2-c2ccc(Br)cc2)no1	none
c1ccc(CN2CCC(N3CCN(C4CCCCC4)CC3)CC2)cc1	none
CS(=O)(=O)Nc1ccccc1C(=O)NCCc1ccccc1	none
C[C@H](O)[C@H]1NC(=O)[C@H]2CN(C(=O)c3ccc4ccccc4c3)CCN2C1=O	GPR151 activ 6.2 | GPR151 confirm inactive | GPR119 ag inactive
Cc1ccc(NC(=O)C2CCCN2Sc2ccccc2[N+](=O)[O-])c(C)c1 (stereo not given)	GPR151 activ 6.0 | GPR151 confirm inactive | GPR119 ag inactive
Cc1nc2ncnn2c(N2CCC(C(=O)Nc3ccc(F)cc3)CC2)c1C	GPR151 activ 5.4 | GPR151 confirm inactive | GPR119 ag inactive
Cc1ccc2nc3sc(C(=O)Nc4c(C)[nH]c(=O)[nH]c4=O)c(N)c3cc2c1	none
O=C(NNC1CC(c2ccccc2)=NN1C(=O)c1ccccc1)c1ccccc1 (stereo not given)	GPR151 activ 6.5 | GPR151 confirm inactive | GPR119 ag inactive
COCCCNC(=O)c1cc2c(=O)n3cccc(C)c3nc2n(CCOC)c1=N	GPR151 activ 6.6 | GPR151 confirm inactive | GPR119 ag inactive
CCOC(=O)c1cccc(Nc2nc(-c3ccccc3)nc3ccccc23)c1	GPR151 activ 5.9 | GPR151 confirm inactive | GPR119 ag inactive
CC1(C)N=C(N)N=C(N)N1c1ccc(F)cc1	none
COCCNC(=O)c1cc2c(n(-c3ccc(C)cc3)c1=O)CC(C)(C)CC2=O	none
CCCCOc1ccc(/C=c2\sc3nc(-c4ccc(Cl)cc4)nn3c2=O)cc1	none
O=C(NCc1nnc2n1CCN(C/C(Cl)=C/c1ccccc1)CC2)c1cccc(F)c1	GPR151 activ 9.2 | GPR151 confirm inactive | GPR119 ag inactive
O=C(CNCCCN1CCOCC1)Nc1ccc(N2CCCCC2)cc1	none
CC(=O)NCCNC(=O)C1(c2ccc(Cl)cc2)CCC1	none
CCOC(=O)C1=C(C)N(C)C(=O)NC1c1ccccc1Cl (stereo not given)	none
C=CCOc1ccccc1CN1CCN(Cc2ccsc2)C(CCO)C1 (stereo not given)	GPR151 activ 6.1 | GPR151 confirm inactive | GPR119 ag inactive
C=CCN1C(=O)/C(=C\c2cc(Cl)c(O)c(OCC)c2)C(=O)NC1=S	GPR151 activ 7.4 | GPR151 confirm inactive | GPR119 ag inactive
Cc1cc(Nc2ccccc2)n(-c2ccc([N+](=O)[O-])cc2)n1	none
C/C(=N\Nc1cc(-n2cc(C)cn2)ncn1)c1cccc([N+](=O)[O-])c1	GPR151 activ 19 | GPR151 confirm inactive | GPR119 ag inactive
C=CCOC(=O)C1=C(C)NC(=S)NC1c1ccccc1OCC (stereo not given)	none
C=CCn1c(=O)c2c3c(sc2n2c(Nc4ccc(C(=O)OCC)cc4)nnc12)CCC3	none
Cc1ccccc1C1=CC(Cl)=C(c2cccs2)Oc2ccccc21	none
NC(=O)/C(=C/c1cccc([N+](=O)[O-])c1)NC(=O)c1cccc(Br)c1	none
Cc1ccc(CS(=O)(=O)CCC(=O)NCCN(C)Cc2ccccc2)cc1	GPR151 activ 7.7 | GPR151 confirm inactive | GPR119 ag inactive
CCOC(=O)c1c(NC(=O)c2ccc(Cl)cc2)sc(C(=O)Nc2ccccc2OC)c1C	none
CC(C)c1ncn(-c2ccc(Nc3nccc(-c4cccc(N5CCOCC5)c4)n3)cc2)n1	none
CC1CCC(=NNc2nc3ccccc3[nH]2)CC1 (stereo not given)	none
O=C(Cn1c(=O)oc2ccccc21)NCc1ccco1	GPR151 activ 5.3 | GPR151 confirm inactive | GPR119 ag inactive
O=C(/C=C/c1ccc(Br)o1)Nc1ccc(I)cc1	none
CCCC(=O)N(c1ccc2oc(C)c(C(=O)OCC)c2c1)S(=O)(=O)c1ccc2ccccc2c1	none
CC(=O)Nc1ccc(OCC(=O)Nc2ccccc2Cl)cc1	none
COc1ccc(S(=O)(=O)N2N=C(C)Oc3ccccc3C2=O)cc1	TEAD-YAP inh 44, GPR151 activ 5.2 | GPR151 confirm inactive | GPR119 ag inactive
CCc1cc(=O)n2[nH]c(C)c(-c3ccc(Cl)cc3)c2n1	none
COc1ccc(CCNC(=O)NC2CC(=O)N(c3ccccc3)C2)cc1 (stereo not given)	GPR151 activ 6.1 | GPR151 confirm inactive | GPR119 ag inactive
C=CCN1C(=O)S/C(=C/c2c(F)cccc2Cl)C1=O	none
